Source: PubChem BioAssay (NCATS)
Values joined by “and” are separate entries in the source; they are usually repeats but may differ in a detail not shown here. Identical values can stand only once. Inconclusive results are not listed. Entries that show only a call come without a potency. A number with no mark means an inactive call. Active and inactive are the calls of the source. Unless noted, the call rests on the fitted dose curve; in most records, active means well fitted curve in the direction sought with a large enough effect; inconclusive means small, poorly fitted or top-dose-only effect, or another doubt; inactive means no such curve, though single readings can be large; an effect the other way counts as inactive or inconclusive.

Tests used:
[1] = biological target: Cellular tumor antigen p53 (Homo sapiens) (UniProt P04637); assay: Primary qHTS for small molecule compounds that upregulate eGFP-tagged delta133p53alpha (in N-terminal) cells. (AID 2060322); details: NCI-H358 eGFP-delta133p53alpha fluorescence, 24 h; activation: hits give high values; further: nearly all actives have a fitted effect of over 75% in size; further: potency means the concentration at half of the fitted maximal effect;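 on activation: cells pre-induced with doxycycline then dosed without doxycycline; series mostly up to about 56 µM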
Cellular tumor antigen p53 (Homo sapiens), sequence (P04637 whole entry, looked up): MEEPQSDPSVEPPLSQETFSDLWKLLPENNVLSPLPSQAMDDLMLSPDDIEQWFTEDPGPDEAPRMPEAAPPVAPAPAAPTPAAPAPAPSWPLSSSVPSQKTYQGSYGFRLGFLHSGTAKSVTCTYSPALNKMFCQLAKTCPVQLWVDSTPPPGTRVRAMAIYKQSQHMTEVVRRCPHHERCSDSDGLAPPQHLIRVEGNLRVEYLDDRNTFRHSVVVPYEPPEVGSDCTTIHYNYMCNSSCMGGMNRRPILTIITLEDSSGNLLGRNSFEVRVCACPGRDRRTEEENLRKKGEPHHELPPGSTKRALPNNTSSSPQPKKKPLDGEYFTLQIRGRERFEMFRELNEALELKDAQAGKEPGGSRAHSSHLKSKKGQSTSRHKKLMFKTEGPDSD
In short: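 NCI-H358 cells pre-induced 24 h with 10 ng/ml doxycycline for eGFP-delta133p53alpha, plated dox-free and exposed 24 h at 37C to titrated compounds. Fixed, Hoechst-stained; gated GFP peak intensity by laser scanning cytometry, normalized to DMSO (0%) and 57.5 uM 5-azacytidine (100%).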

[2] = biological target: Cellular tumor antigen p53 (Homo sapiens) (UniProt P04637); assay: Primary qHTS for small molecule compounds that upregulate eGFP-tagged delta133p53alpha (in C-terminal) cells. (AID 2060324); further: potency means the concentration at half of the fitted maximal effect
In short: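 Concentration-response screen: compounds titrated onto pre-induced NCI-H358 D133p53a-eGFP cells, incubated one day, fixed with 3.5% PFA. Per-cell GFP peak intensity was gated, then normalized against intraplate controls.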

[3] = biological target: Aldehyde dehydrogenase, mitochondrial (Homo sapiens) (UniProt P05091); assay: qHTS for Inhibitors of the Aldehyde Dehydrogenase Family (ALDH2) Validation screens (AID 2061302; active means well fitted inhibition curve with a large enough effect; title and protocol of this record describe different tests; further: potency means the concentration at half of the fitted maximal effect)
[4] = biological target: Retinaldehyde dehydrogenase 3 (Homo sapiens) (UniProt P47895); assay: qHTS for Inhibitors of the Aldehyde Dehydrogenase Family (ALDH1A3) Validation screen (AID 2061312); further: nearly all actives have a fitted effect of over 45% in size
[5] = BET inhibitor-based combinations targeting novel dependencies in MECOM-rearranged (r) AML: SET-2 cell line (AID 2202231); details: SET-2 AML cells viability, CellTiter-Glo luminescence, 48 h; viability: hits give low values, concentration not given here; further: nearly all actives have a fitted effect of over 35% in size; further: potency means the concentration at half of the fitted maximal effect
In short: (§1)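 Each compound was tested at eleven concentrations on cells seeded at 500/well. After two days' incubation, ATP-based luminescence reported viability; responses relative to DMSO and blank wells yielded AUC and cell-line-centred Z-AUC.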

[6] = BET inhibitor-based combinations targeting novel dependencies in MECOM-rearranged (r) AML: OCI-AML3 cell line (AID 2202232); details: Potency: OCI-AML3 viability; further: nearly all actives have a fitted effect of over 35% in size; further: potency means the concentration at half of the fitted maximal effect
In short: as §1

[7] = BET inhibitor-based combinations targeting novel dependencies in MECOM-rearranged (r) AML: MV-4-11 cell line (AID 2202233); further: nearly all actives have a fitted effect of over 45% in size; further: potency means the concentration at half of the fitted maximal effect
In short: (§2)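 First, 500 cells per well were seeded; next, drugs were pinned as 11-point doses; then plates sat 48 hr in the incubator; finally CellTiter-Glo was added and luminescence read, with AUC and Z-AUC computed.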

[8] = BET inhibitor-based combinations targeting novel dependencies in MECOM-rearranged (r) AML: HNT-34 cell line (AID 2202234); further: nearly all actives have a fitted effect of over 35% in size; further: potency means the concentration at half of the fitted maximal effect
In short: as §2

[9] = BET inhibitor-based combinations targeting novel dependencies in MECOM-rearranged (r) AML: UCSD-AML1 cell line (AID 2202235); further: nearly all actives have a fitted effect of over 40% in size; further: potency means the concentration at half of the fitted maximal effect
In short: as §2

[10] = BET inhibitor-based combinations targeting novel dependencies in MECOM-rearranged (r) AML: AML-191 cell line (AID 2202236; further: nearly all actives have a fitted effect of over 35% in size; further: potency means the concentration at half of the fitted maximal effect)
In short: as §1

[11] = BET inhibitor-based combinations targeting novel dependencies in MECOM-rearranged (r) AML: AML-194 cell line (AID 2202237; further: nearly all actives have a fitted effect of over 40% in size; further: potency means the concentration at half of the fitted maximal effect)
In short: as §1

SMILES | activation [1] | Potency [2] | Potency [3] | Potency [4] | viability [5] | Potency [6] | Potency [7] | Potency [8] | Potency [9] | Potency [10] | Potency [11] | Potency [1] | Potency [5]
CCOC(=O)c1ncn2c1CN(C)C(=O)c1cc(F)ccc1-2 | -0.975% and -12.6% and 1.77% | inactive | inactive | inactive | 114% | inactive | inactive | inactive | inactive | inactive | inactive | – | –
CCCCS(=N)(=O)CCC(N)C(=O)O (stereo unspecified) | -49.8% | inactive | inactive | inactive | 120% | 9.59 µM (active) | 21.5 µM (active) | inactive | inactive | inactive | inactive | – | –
Nc1ncn([C@@H]2O[C@H](CO)[C@@H](O)[C@H]2O)c(=O)n1 | – | 21.3 µM (active) | inactive | inactive | – | 5.9 µM (active) | 3.32 µM (active) | 4.68 µM (active) | 4.68 µM (active) | 5.25 µM (active) | 16.6 µM (active) | 1.69 µM (active) | 1.05 µM (active)
O=C1N(c2ccccc2)c2ccccc2C1(Cc1ccncc1)Cc1ccncc1 | 10.9% and -8.78% and -29% | inactive | inactive | inactive | 104% | inactive | inactive | – | inactive | inactive | – | – | –
CCCc1c(OCCCOc2ccc(OCC(=O)O)cc2)ccc(C(C)=O)c1O | -13.9% | inactive | inactive | inactive | 119% | inactive | inactive | inactive | – | inactive | inactive | – | –
CC(C)NCC(O)COc1ccc(CCOCC2CC2)cc1 (stereo unspecified) | -6.83% and 29.3% and -23.2% | inactive | inactive | inactive | 115% | inactive | inactive | – | inactive | inactive | inactive | – | –
O=c1[nH]cc(F)c(=O)[nH]1 | -32.6% and 6.33% | inactive | inactive | inactive | – | – | 6.61 µM (active) | – | – | – | – | – | 10.5 µM (active)
Cc1ccc(N(CC2=NCCN2)c2cccc(O)c2)cc1 | -15.3% and 15.9% | inactive | inactive | inactive | 97.5% | – | 26.3 µM (active) | – | 23.5 µM (active) | – | – | – | –
CN1CCC(=C2c3ccccc3CC(=O)c3sccc32)CC1 | 59.8% and 8.47% and -42.7% | inactive | inactive | inactive | 112% | 18.6 µM (active) | – | – | – | inactive | inactive | – | –
CC(=O)N1CCN(c2ccc(OC[C@H]3CO[C@](Cn4ccnc4)(c4ccc(Cl)cc4Cl)O3)cc2)CC1 | -11.5% and -0.0769% | inactive | inactive | inactive | – | inactive | inactive | inactive | inactive | inactive | – | – | –
Oc1ccc2ccccc2c1SSc1c(O)ccc2ccccc12 | -0.0951% | inactive | 14.1 µM (active) | inactive | – | 6.61 µM (active) | 16.6 µM (active) | 18.6 µM (active) | 23.5 µM (active) | 20.9 µM (active) | 20.9 µM (active) | – | –
CC[C@H](C)C(=O)O[C@H]1CCC=C2C=C[C@H](C)[C@H](CC[C@@H]3C[C@@H](O)CC(=O)O3)[C@H]21 | -12.3% | inactive | inactive | inactive | – | 11.8 µM (active) | – | – | – | – | – | – | –
CCCN(CCC)C(=O)C(CCC(=O)O)NC(=O)c1ccccc1 (stereo unspecified) | -4.18% and 0.787% | inactive | inactive | inactive | – | inactive | inactive | inactive | inactive | inactive | inactive | – | –
CC(C)(Oc1ccc(C2CC2(Cl)Cl)cc1)C(=O)O (stereo unspecified) | -8.47% and 20.1% and -16.4% | inactive | inactive | inactive | 114% | – | inactive | inactive | – | inactive | inactive | – | –
CN[C@H](CC(C)C)C(=O)N[C@H]1C(=O)N[C@@H](CC(N)=O)C(=O)N[C@H]2C(=O)N[C@H]3C(=O)N[C@H](C(=O)N[C@H](C(=O)O)c4cc(O)cc(O)c4-c4cc3ccc4O)[C@H](O)c3ccc(c(Cl)c3)Oc3cc2cc(c3O[C@@H]2O[C@H](CO)[C@@H](O)[C@H](O)[C@H]2O[C@H]2C[C@](C)(N)[C@H](O)[C@H](C)O2)Oc2ccc(cc2Cl)[C@H]1O | -2.02% | inactive | inactive | inactive | 117% | – | inactive | inactive | inactive | inactive | inactive | – | –
